The values that follow come from PubChem BioAssay AID588689 (Southern Research Specialized Biocontainment Screening …, 2011).

The campaign covered roughly 340,000 compounds. About 1,000 (0.29%) were called active. No stated cut-off is given here; in the data, inconclusive means inhibition above about 29% without an active follow-up result; inactive means below that. Only a sample is shown. Entries with a potency or affinity are not part of this list.

In this assay the target is Genome polyprotein (Dengue virus type 2 (strain 16681-PDK53)) (UniProt P29991). The assay is described as follows: Dengue-2 NS5 methyltransferase inhibitors, primary screen, biochemical, confirmation dose response (AID 588689). Conditions: Dengue-2 NS5 methyltransferase capping enzyme assay, at 25 µM, stronger effect = higher value.
[1] abbreviates: measured here: pilot screen replicate inhibition.

As usually defined, the inhibition is the relative decrease from the control value, in per cent. Take `O=C1NN(c2ccccc2)C(=O)/C1=C/c1ccc(Sc2cccc3ccccc23)o1`: the inhibition is -6.2% (inactive).
For the compound `O=Cc1ccc(-c2cccc(C(=O)O)c2)o1`, the inhibition is 0.72% (inactive).
As to `O=C1NN(c2ccccc2)C(=O)/C1=C\c1ccc(-c2cc([N+](=O)[O-])ccc2O)o1`, the inhibition was -10.2% (inactive).
As to `O=C1NN(c2ccccc2)C(=O)/C1=C/c1ccc(Sc2ccc(Cl)cc2)o1`, the inhibition was 29.5% (inactive).
For the compound `CCc1cc(=O)oc2c3c(cc(OCC(=O)NCCCC(=O)O)c12)OC(C)(C)CC3`, the inhibition is -5.29% (inactive).
With `Cc1cc(C)n2nc(SCC(=O)N3CCCCC3C)nc2n1` (stereo not given), the inhibition was 3.69% (inactive).
Take `CCC1(C2=CCCCC2)C(=O)NC(=O)N=C1N` (stereo not given): the inhibition was 1.17% (inactive).
Still for that read-out and setting: then `C[C@H](NC(=O)c1nc[nH]c1C(=O)NCCCCCN)C(=O)OCc1ccccc1`, with 1.59% (inactive); and `O=C(COC(=O)c1ccc(-c2cnc3ccccc3n2)cc1)c1ccccc1`, with 5.84% (inactive); and `COc1ccc(-n2nc3cc(N)c(Br)cc3n2)cc1`, with 2.38% (inactive).
As for `Nc1cccc2nsnc12`, the inhibition is 12.4% (inactive).
Same read-out and setting: as for `CCOC(=O)C1C(C(=O)Nc2cccc(C(F)(F)F)c2)C1C(=O)NC(C)C` (stereo not given), the figure is -1.46% (inactive).
Consider `O=C(Nc1c[nH]c(=O)[nH]c1=O)c1cccc([N+](=O)[O-])c1`, for which the inhibition is -9.65% (inactive).
The same measure, in the same setting: then `COC(=O)c1sc(-c2ccc(C(C)(C)C)cc2)cc1NC(=O)CSCC(=O)O`, with 3.13% (inactive); and `COC(=O)c1sc(-c2ccc(Cl)cc2)cc1NC(=O)/C=C/C(=O)O`, with 16.1% (inactive).
Consider `COC(=O)c1sc(-c2ccccc2)cc1NC(=O)c1ccccc1`, for which the inhibition was -1.45% (inactive).
Turning to `COC(=O)c1sc(-c2ccc(Cl)cc2)cc1NC(=O)c1ccccc1C(=O)O`, the inhibition was 15.7% (inactive).
Still for that read-out and setting: then `OCC(CO)(CO)n1cnnn1`, with -8.59% (inactive); and `Cc1ccnc(N/C=C(/NC(=O)c2ccccc2)C(=O)N/N=C\c2ccc(Cl)cc2)n1`, with -3.09% (inactive); and `O=C(COC(=O)c1ccc2c(c1)S(=O)(=O)N=C1CCCCCN12)NCc1cccs1`, with -3.45% (inactive).
As for `CCOC(=O)C1CCCN(S(=O)(=O)c2cc(OCC(N)=O)c(C)cc2Cl)C1` (stereo not given), the inhibition is -5.68% (inactive).
Still for that read-out and setting: then `CC(C)c1ccc(S(=O)(=O)c2nnn3c2nc(N2CCCCC2)c2ccccc23)cc1`, with 1.47% (inactive); and `CC(C)c1ccc(S(=O)(=O)c2nnn3c2nc(NCC2CCCO2)c2ccccc23)cc1` (stereo not given), with 0% (inactive).
Still for that read-out and setting: as for `O=C(/C=C/c1ccco1)Nc1ccc2c(c1)OCCO2`, the figure is -4.48% (inactive).
For `CCOC(=O)c1c(-c2ccc(C)cc2)csc1NC(=O)C1CC=CCC1C(=O)O` (stereo not given), the inhibition is 14.8% (inactive).
On to `COC(=O)c1c(-c2ccc(C)cc2)csc1NC(=O)C1CC=CCC1C(=O)O` (stereo not given), for which the inhibition was 0% (inactive).
Consider `COC(=O)c1c(-c2ccccc2)csc1NC(=O)C1CC=CCC1C(=O)O` (stereo not given), for which the inhibition was -4.1% (inactive).
As to `CCOC(=O)c1c(-c2ccc(F)cc2)csc1NC(=O)C1CC=CCC1C(=O)O` (stereo not given), the inhibition is 9.56% (inactive).
As for `O=C(NC(=S)Nc1ccccc1Br)C1CC1`, the inhibition was 7.22% (inactive).
Same read-out and setting: as for `Cc1nc2cc(N3CCCCC3)c(NC(=O)c3cccnc3)cc2c(=O)n1Cc1ccccc1`, the figure is -0.81% (inactive).
`Nn1c(SCC(=O)Nc2ccc(F)c(F)c2)nnc1C1CCCCC1`: the inhibition was -4.85% (inactive).
For `COC(=O)CSc1nnc(-c2ccc(S(=O)(=O)N3CCCC3)cc2)o1`, the inhibition was -3.25% (inactive).
`Nc1nc2c(nc(SCc3ccccc3Br)n2[C@@H]2O[C@H](CO)[C@@H](O)[C@H]2O)c(=O)[nH]1`: the inhibition was -5.87% (inactive).
For the compound `CCOc1ccc(NC(=S)N(CCc2c(C)[nH]c3ccc(C)cc23)Cc2ccncc2)cc1`, the inhibition is -0.7% (inactive).
With `O=C(CSc1nnc(-c2ccc(Cl)cc2)n1-c1ccccc1)N/N=C/c1ccccc1C(=O)O`, the inhibition was -3.12% (inactive).
Consider `COc1ccc([C@H]2N[C@]3(CCCN(Cc4ccc(Cl)cc4)C3=O)[C@H]3C(=O)N(Cc4ccccc4)C(=O)[C@@H]23)cc1`, for which the inhibition is -3.98% (inactive).
Turning to `CCOC(=O)c1c(NCc2ccc3c(c2)OCO3)c2ccccc2[nH]c1=O`, the inhibition was -4.02% (inactive).
Still for that read-out and setting: as for `O=S(=O)(Nc1nc(-c2ccccc2)cs1)c1cc(Cl)ccc1Cl`, the figure is 28.3% (inactive).
As for `O=S(=O)(Nc1nccs1)c1cc(Cl)ccc1Cl`, the inhibition is -13.7% (inactive).
Regarding `S=C(Nc1ccc(Nc2ccccc2)cc1)Nc1ccccn1`, the inhibition is -0.82% (inactive).
`COc1ccc(-c2cc(=O)c3ccccc3n2C)cc1`: the inhibition is -9.65% (inactive).
Regarding `CCOc1ccc(N2C(=O)C(Cl)=C(Nc3ccccc3O)C2=O)cc1`, the inhibition is 31% (inactive).
In the case of `COc1ccc(N2C(=O)C(Cl)=C(Nc3ccccc3OC)C2=O)cc1`, the inhibition is 1.45% (inactive).
In the case of `Cc1cccc(/C=N/n2c(C)cc(C)c(C#N)c2=O)c1`, the inhibition was -3.26% (inactive).
`O=C(O)c1cccc(-n2cccc2C=C2C(=O)c3ccccc3C2=O)c1`: the inhibition is 12.5% (inactive).
On to `O=C1C(=Cc2cccn2-c2ccccc2)C(=O)c2ccccc21`, for which the inhibition is 5.2% (inactive).
For the compound `O=Cc1cccn1-c1ccc(O)cc1`, the inhibition was -5.89% (inactive).
`O=C1NC(=S)N/C1=C/c1cccn1-c1ccc([N+](=O)[O-])cc1`: the inhibition is 0% (inactive).
The same measure, in the same setting: then `CCC(OC(=O)CNS(=O)(=O)c1ccccc1)C(=O)c1ccccc1` (stereo not given), with 5.35% (inactive).
As for `COc1ccc2c(c1OC)C(=O)N1C(C(=O)O)Cc3c([nH]c4ccccc34)C21` (stereo not given), the inhibition is -3.23% (inactive).
Regarding `CCOc1cc(NC(=S)NCCCN2CCOCC2)c(OCC)cc1NC(=O)c1cccc(C)c1`, the inhibition was 3.64% (inactive).
For the compound `O=S(=O)(CCSc1ccc(C(F)(F)F)cn1)c1ccccc1`, the inhibition is -9.27% (inactive).
Take `O=C(NCc1ccco1)c1ccc(CS(=O)Cc2cccc(Cl)c2)o1` (stereo not given): the inhibition is 2.71% (inactive).
Take `NNc1nc(-c2ccccc2)c2cc(Cl)ccc2n1`: the inhibition was 4.62% (inactive).
`COCCN(CC(=O)Nc1cccc(C)c1C)C(=O)C1(c2ccc(Cl)cc2)CCC1`: the inhibition is -0.37% (inactive).
Regarding `O=C1CCCC2=C1C(c1ccc(Br)cc1)c1c([nH]c(=S)[nH]c1=O)N2` (stereo not given), the inhibition was 15.2% (inactive).
For the compound `Cc1ccc(C2C3=C(CCCC3=O)Nc3[nH]c(=S)[nH]c(=O)c32)cc1` (stereo not given), the inhibition was -5.01% (inactive). In addition, the inhibition under setting [1] was -6.68%.
`O=c1cc(CCc2ccccc2)oc2cccc(O)c12`: the inhibition is -3.62% (inactive).
Regarding `CC(C)(C)C(=O)CN1C(=O)NC2(CCc3ccccc32)C1=O` (stereo not given), the inhibition is -0.65% (inactive).
Same read-out and setting: then `COc1cccc(-c2nc(CS(=O)(=O)CC(=O)N3CCc4ccccc4C3)c(C)o2)c1`, with 6.54% (inactive); and `CNc1ccccc1C(=O)OC`, with 2.17% (inactive).
Still for that read-out and setting: then `COc1cccc(C(C2=C(O)CC(C)(C)CC2=O)C2C(=O)CC(C)(C)CC2=O)c1` (stereo not given), with -1.95% (inactive); and `CC1(C)CC(=O)C(C(C#Cc2ccccc2)C2=C(O)CC(C)(C)CC2=O)=C(O)C1`, with -2.82% (inactive); and `CC1(C)CC(=O)C(C(C2=C(O)CC(C)(C)CC2=O)c2ccco2)C(=O)C1` (stereo not given), with -52.5% (inactive).
For the compound `CC1(C)CC(=O)C(Br)=C(O)C1`, the inhibition is -10.3% (inactive).
As for `CC1(C)CC(=O)C(C(C2=C(O)CC(C)(C)CC2=O)c2cccc(O)c2)C(=O)C1` (stereo not given), the inhibition is 0.68% (inactive). Moreover, the inhibition under setting [1] was -19.3%.
For the compound `CC1(C)CC(=O)C(C(c2ccco2)C2C(=O)CC(C)(C)CC2=O)C(=O)C1`, the inhibition is 37.4% (inactive). The inhibition under setting [1] worked out at 17.1%.
For `CC1(C)CC(=O)C(N=Nc2ccc(OC(F)F)cc2)=C(O)C1`, the inhibition is 10.8% (inactive).
Same read-out and setting: as for `CC1(C)CC(=O)C(C(c2ccncc2)C2C(=O)CC(C)(C)CC2=O)C(=O)C1`, the figure is 5.41% (inactive); as for `O=C(O)c1cnc(-c2ccccc2)nc1Sc1ccc(Cl)cc1Cl`, 4.03% (inactive).
For the compound `Cc1cccc(C2=NN(c3ccccc3)[C@@H](C(=O)N3CCOC3=O)[C@@H]2C)c1`, the inhibition was -1.32% (inactive). The inhibition under setting [1] amounted to 4.88%.
On to `CCOC(=O)c1cc(=O)nc(N)s1`, for which the inhibition is -4.03% (inactive).
Regarding `O=C(COc1ccc([N+](=O)[O-])cc1)NCC(c1cccs1)N1CCOCC1` (stereo not given), the inhibition was 4.32% (inactive).
`CC(C)(C)OC(=O)N1CCC(CC2CC(c3ccccc3)=NO2)(C(=O)O)CC1` (stereo not given): the inhibition was -3.93% (inactive).
For `O=S(=O)(Nc1ccccc1N1CCCCC1)c1ccccc1`, the inhibition is 1.3% (inactive).
For the compound `S=C(Nc1ccc(Br)cc1Cl)N1CCCC1`, the inhibition is -2.6% (inactive).
On to `COc1ccc(C2=CC(=O)C[C@H](c3ccc(OC)c(OC)c3)C2)cn1`, for which the inhibition was -0.4% (inactive).
Turning to `O=C(O)CN1CCN(Cc2cccc(Cl)c2)C1=O`, the inhibition is -1.31% (inactive).
Regarding `CC1(C)CC(=O)C(CC2=C(O)CC(C)(C)CC2=O)C(=O)C1`, the inhibition was -33.8% (inactive).
As to `CCCC(C1=C(O)CC(C)(C)CC1=O)C1C(=O)CC(C)(C)CC1=O` (stereo not given), the inhibition is -11.2% (inactive).
As for `CC(C)c1cc(C(=O)NCc2cccnc2)no1`, the inhibition is 1.6% (inactive).
On to `O=C(NNc1ccccc1[N+](=O)[O-])Nc1ccccc1`, for which the inhibition was -1.39% (inactive).
For `CC1CCc2c(sc3ncnc(SCC(=O)Nc4ccc(C(=O)O)cc4)c23)C1` (stereo not given), the inhibition is -4.98% (inactive).
Regarding `COc1cc(NC(=O)CSc2ncnc3sc4c(c23)CCCC4)c(C(=O)O)cc1OC`, the inhibition was -3.33% (inactive).
As for `COCCNC(=O)C(=O)c1c(-c2ccccc2)[nH]c2ccccc12`, the inhibition is 1.52% (inactive).
Consider `O=C(Nc1cc(S(=O)(=O)N2CCOCC2)ccc1N1CCCC1)c1ccc2c(c1)S(=O)(=O)c1ccccc1C2=O`, for which the inhibition is -7.41% (inactive).
Turning to `O=C(Nc1ccc(S(=O)(=O)N2CCOCC2)cc1)c1ccc2c(c1)S(=O)(=O)c1ccccc1C2=O`, the inhibition is -4.52% (inactive).
As for `COCc1nc(-c2cc(Br)ccc2OC)no1`, the inhibition is -4.06% (inactive).
The same measure, in the same setting: then `CCn1c(O)c(C=Nc2ccccc2)oc1=S`, with -8.34% (inactive); and `Cc1nc2ccc(NC(=O)c3ccc(Cl)c([N+](=O)[O-])c3)cc2s1`, with -4.44% (inactive).
As to `Cc1nc2ccc(NC(=O)c3ccc([N+](=O)[O-])cc3[N+](=O)[O-])cc2s1`, the inhibition was -5.18% (inactive).
